Source: PubChem BioAssay (NCATS)
Values joined by “and” are separate entries in the source; they are usually repeats but may differ in a detail not shown here. Identical values can stand only once. Results filed as inconclusive are left out. Entries that show only a call come without a potency. Unmarked numbers belong to inactive results. Active and inactive are the calls of the source. Unless noted, the call rests on the fitted dose curve; in most records, active means well fitted curve in the direction sought with a large enough effect; inconclusive means small, poorly fitted or top-dose-only effect, or another doubt; inactive means no such curve, though single readings can be large; an effect the other way counts as inactive or inconclusive.

Legend:
[1] = molecular target: Cytochrome P450 2D6 (Homo sapiens) (UniProt P10635); assay: Cytochrome P450 family 2 subfamily D member 6 (CYP2D6) small molecule antagonists: luciferase biochemical (cell-free) qHTS assay (AID 1645840; active means well fitted curve in the direction sought with a large enough effect in the repeat runs; an effect the other way counts as inactive or inconclusive; further: nearly all actives have a fitted effect of over 55% in size; on activity change, negative = inhibition: series mostly up to about 57 µM)
Cytochrome P450 2D6 (Homo sapiens), sequence (P10635 whole entry, looked up): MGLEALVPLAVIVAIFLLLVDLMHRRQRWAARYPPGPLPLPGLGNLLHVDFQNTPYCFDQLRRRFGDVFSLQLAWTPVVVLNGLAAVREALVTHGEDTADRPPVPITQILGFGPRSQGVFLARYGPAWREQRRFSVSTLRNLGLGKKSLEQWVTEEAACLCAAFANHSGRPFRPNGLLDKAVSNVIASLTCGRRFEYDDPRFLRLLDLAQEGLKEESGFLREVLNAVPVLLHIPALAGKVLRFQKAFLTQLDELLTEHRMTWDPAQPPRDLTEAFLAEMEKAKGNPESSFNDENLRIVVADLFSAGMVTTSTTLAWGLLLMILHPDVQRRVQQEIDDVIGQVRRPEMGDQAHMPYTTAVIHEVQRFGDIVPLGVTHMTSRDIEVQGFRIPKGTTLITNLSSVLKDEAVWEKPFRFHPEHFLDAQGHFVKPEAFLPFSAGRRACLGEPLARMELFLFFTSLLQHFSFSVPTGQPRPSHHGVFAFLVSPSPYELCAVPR
Procedure, shortened: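 P450-Glo luminescent screen: recombinant CYP2D6 enzyme–proluciferin substrate mix preincubated with compound 10 min at room temperature, then NADPH regeneration added for 1 h at room temperature. Detection reagent added for 20 min; luciferin light read as relative luminescence units.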

[2] = molecular target: Cytochrome P450 2C9 (Homo sapiens) (UniProt P11712); assay: Cytochrome P450 family 2 subfamily C member 9 (CYP2C9) small molecule antagonists: luciferase biochemical (cell-free) qHTS assay (AID 1645842; active means well fitted curve in the direction sought with a large enough effect in the repeat runs; an effect the other way counts as inactive or inconclusive; further: nearly all actives have a fitted effect of over 55% in size; on activity change, negative = inhibition: series mostly up to about 57 µM)
Cytochrome P450 2C9 (Homo sapiens), sequence (P11712 whole entry, looked up): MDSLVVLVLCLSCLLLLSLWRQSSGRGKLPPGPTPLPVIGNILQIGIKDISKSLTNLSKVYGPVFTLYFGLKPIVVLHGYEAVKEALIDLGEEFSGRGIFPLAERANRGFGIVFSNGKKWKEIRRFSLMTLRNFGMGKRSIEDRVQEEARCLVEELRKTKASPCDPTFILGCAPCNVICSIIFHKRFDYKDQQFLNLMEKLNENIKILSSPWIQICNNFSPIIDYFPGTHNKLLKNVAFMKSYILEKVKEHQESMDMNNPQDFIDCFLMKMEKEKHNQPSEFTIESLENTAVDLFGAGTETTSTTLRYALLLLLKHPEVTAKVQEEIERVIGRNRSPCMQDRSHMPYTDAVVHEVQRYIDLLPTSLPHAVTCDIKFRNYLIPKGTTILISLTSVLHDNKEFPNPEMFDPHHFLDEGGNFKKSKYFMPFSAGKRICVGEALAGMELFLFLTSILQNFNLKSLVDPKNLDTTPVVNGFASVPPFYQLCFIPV
Procedure, shortened: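 Luminescence, after 20 min with luciferin detection reagent, reflected CYP2C9 turnover during a 1 h NADPH-driven reaction at 37C. Enzyme-substrate mix contained 0.4% bovine serum albumin and was preincubated with compound 10 min at room temperature.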

[3] = Primary qHTS for inhibitors of nuclear receptor binding SET domain protein 2 (NSD2) in an isogenic RCH-ACV NSD2 p.E1099K mutant (9B) (AID 1645876); further: nearly all actives have a fitted effect of over 70% in size
[4] = Primary qHTS for inhibitors of nuclear receptor binding SET domain protein 2 (NSD2) in an RCH-ACV wild type WT cells (2C) (AID 1645877); further: nearly all actives have a fitted effect of over 70% in size
Potency means the concentration at half of the fitted maximal effect.

SMILES	Potency [1]	Potency [2]	Potency [3]	Potency [4]	activity change, negative = inhibition [1]	activity change, negative = inhibition [2]	activity change, negative = viability loss [3]	activity change, negative = cell killing [4]
CN1[C@@H]2CC[C@H]1CC(NC(=O)n1c(=O)[nH]c3ccccc31)C2 (some centres not stated)	1.55 µM (active)	inactive	inactive	inactive	–	–	–	–
COCCc1ccc(OCC2CO2)cc1 (configuration not stated)	inactive	inactive	inactive	inactive	–	–	–	–
COc1cc(NS(=O)(=O)c2ccc(N)cc2)nc(C)n1	inactive	inactive	inactive	inactive	–	–	–	–
O=C1Nc2ccccc2C1(c1ccc(O)cc1)c1ccc(O)cc1	19.5 µM (active)	4.36 µM (active)	21.1 µM (active)	16.8 µM (active)	–	–	–	–
Cc1coc2ccccc2c1=O	inactive	inactive	inactive	inactive	–	–	–	–
COC(=O)C1=C(C)NC(C)=C(C(=O)OCCc2ccc(N3CCN(C(c4ccccc4)c4ccccc4)CC3)cc2)C1c1cccc([N+](=O)[O-])c1 (configuration not stated)	inactive	0.55 µM (active)	inactive	inactive	–	–	–	–
Cc1cc(O)c2c(O)c3c(O)cccc3cc2c1	inactive	3.09 µM (active)	inactive	inactive	–	–	–	–
Cc1sccc1Br	inactive	inactive	inactive	inactive	–	–	–	–
Nc1c2ccccc2nc2ccccc12	17.4 µM (active)	inactive	3.76 µM (active)	4.22 µM (active)	–	–	–	–
CC(=O)Nc1ccc(S(=O)(=O)Nc2cc(C)on2)cc1	inactive	inactive	inactive	inactive	–	–	–	–
Cc1ccc2c(Cl)cc(Cl)c(O)c2n1	inactive	inactive	inactive	inactive	–	–	–	–
COC(=O)c1cc(Cl)ccc1NS(=O)(=O)C(F)(F)F	inactive	inactive	inactive	inactive	–	–	–	–
Cc1c(N)cccc1C(F)(F)F	inactive	inactive	inactive	inactive	–	–	–	–
C=CCOc1cc(Cl)ccc1C(=O)NCCN(CC)CC	0.275 µM (active)	inactive	inactive	inactive	–	–	–	–
CCCCCCCCCCCC[N+](C)(C)Cc1ccccc1	0.195 µM (active)	15.5 µM (active)	0.473 µM (active)	0.473 µM (active)	–	–	–	–
O=C1CC2(CCCC2)CC(=O)N1	inactive	inactive	inactive	inactive	–	–	–	–
O=C(O)c1ccc(OCCN2CCCCC2)cc1	inactive	inactive	inactive	inactive	–	–	–	–

SMILES	Potency [1]	Potency [2]	Potency [3]	Potency [4]	activity change, negative = inhibition [1]	activity change, negative = inhibition [2]	activity change, negative = viability loss [3]	activity change, negative = cell killing [4]
Cc1cccc(OCC(O)CNC(C)(C)C)c1C (configuration not stated)	11 µM (active)	inactive	inactive	inactive	–	–	–	–
NCC[C@H](O)C(=O)N[C@@H]1C[C@H](N)[C@@H](O[C@H]2O[C@H](CN)[C@@H](O)[C@H](O)[C@@H]2O)[C@H](O)[C@@H]1O[C@H]1O[C@H](CO)[C@@H](O)[C@H](N)[C@@H]1O	–	–	–	–	10.7% [at 0.91 µM]	1.19% [at 0.91 µM]	7.89% [at 0.588 µM]	-24.5% [at 0.588 µM]
O=C1Nc2cc(Cl)ccc2Oc2ccccc21	inactive	inactive	inactive	inactive	–	–	–	–
Cc1ncc([N+](=O)[O-])n1C	inactive	inactive	inactive	inactive	–	–	–	–
CC(C)(C)C1CCC(CC2=C(O)c3ccccc3C(=O)C2=O)CC1 (configuration not stated)	inactive	3.89 µM (active)	7.5 µM (active)	9.44 µM (active)	–	–	–	–
OC1(c2ccc(Cl)c(C(F)(F)F)c2)CCN(CCCC(c2ccc(F)cc2)c2ccc(F)cc2)CC1	1.23 µM (active)	15.5 µM (active)	4.22 µM (active) and 3.25 µM (active)	4.73 µM (active) and 4.59 µM (active)	–	–	–	–
CN=C(N)NC(=O)Nc1c(C)cccc1C	inactive	inactive	inactive	inactive	–	–	–	–
CCCc1c2oc(C(=O)O)cc(=O)c2cc2c(=O)cc(C(=O)O)n(CC)c12	inactive	inactive	inactive	inactive	–	–	–	–
COc1cc(S(N)(=O)=O)cc(C(=O)O)c1OC	inactive	inactive	inactive	inactive	–	–	–	–
NC(=O)COCCN1CCN(C(c2ccccc2)c2ccc(Cl)cc2)CC1 (configuration not stated)	inactive	inactive	inactive	inactive	–	–	–	–
CCCCCCn1c(=O)c2c(ncn2C)n(C)c1=O	inactive	inactive	inactive	inactive	–	–	–	–
CC(=O)Nc1ccn(C2COC(COC(=O)c3ccccc3)O2)c(=O)n1 (configuration not stated)	inactive	inactive	10.6 µM (active)	5.31 µM (active)	–	–	–	–
C#CC(C)(CC)OC(=O)c1ccccc1C(=O)O (configuration not stated)	inactive	inactive	inactive	inactive	–	–	–	–
CC(C)OP(=O)(CP(=O)(OC(C)C)OC(C)C)OC(C)C	inactive	inactive	inactive	inactive	–	–	–	–
O=C(c1ccco1)N1CCNCC1	inactive	inactive	inactive	inactive	–	–	–	–
NC(=O)C1(N2CCCCC2)CCN(CCCN2c3ccccc3CCc3ccc(Cl)cc32)CC1	2.45 µM (active)	4.9 µM (active)	9.44 µM (active)	8.41 µM (active)	–	–	–	–
